The source made the active and inactive calls. Unless noted, how the calls were made is not given here.
Experiments:
[1] = test system: Wnt5a (protein binding on small-molecule microarray); test: Wnt5a binders on small-molecule microarray, primary screen, biophysical, 635/667 nm fluorescence (AID 1142); settings: 635 nm fluorescence, higher = more signal;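 further: fluorescence read at 667 nm with signal to noise per printed feature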
[2] = cell viability in Huh7 cells, primary screen, cytotoxicity control for HCV replication inhibitor project, CellTiter-Glo luminescence, basal, 48 h (AID 1143); settings: Huh7 HCV replicon, higher = more signal, called active from +8 up or from −8 down;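 further: Huh7 hepatoma cells carrying a hepatitis C replication reporter with no stimulus; test concentration not given here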
[3] = P. aeruginosa biofilm formation inhibitors, primary screen, PAO1 strain, BacTiter-Glo luminescence, LB-PBS (AID 1144); settings: 12 h, higher = more signal
[4] = CREB reporter modulators without forskolin, primary screen, cell-based, PC12, CRE-LacZ reporter, unstimulated (AID 1145); settings: no forskolin, luminescence, 4.5 h, higher = more signal, called active from +8 up or from −8 down
[5] = CREB reporter modulators under forskolin, primary screen, cell-based, PC12, CRE-LacZ reporter, forskolin-stimulated (AID 1146); settings: luminescence, 4.5 h, higher = more signal, called active from +8 up or from −8 down;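 further: PC12 cells with 6xCRE LacZ reporter stimulated by forskolin 10 µM; beta-galactosidase reporter signal reflecting CREB driven transcription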
[6] = molecular target: Streptavidin (Streptomyces avidinii) (UniProt P22629); test: streptavidin binders on small-molecule microarray, primary screen, artefact control for SMM compound annotation, biophysical, 635/667 nm fluorescence (AID 1147); settings: streptavidin binding, higher = more signal;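 further: signal reflects streptavidin binding to arrayed compounds as a control protein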
Chain of Streptavidin (Streptomyces avidinii) (P22629 whole entry, looked up): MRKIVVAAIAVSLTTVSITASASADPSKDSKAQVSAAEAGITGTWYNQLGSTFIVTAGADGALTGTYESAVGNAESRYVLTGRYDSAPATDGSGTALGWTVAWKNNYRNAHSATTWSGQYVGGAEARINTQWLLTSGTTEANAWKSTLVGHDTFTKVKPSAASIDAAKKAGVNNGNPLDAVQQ

[7] = small-molecule binders of probe aInhba, primary screen, biochemical, small-molecule microarray, 635/667 nm fluorescence (AID 1148); settings: higher = more signal;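 further: score merges 667nm spot fluorescence with signal-to-noise for antibody binding to printed compounds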
Torsin-1A (Homo sapiens) [8] = molecular target: Torsin-1A (Homo sapiens) (UniProt O14656); test: torsin A binders from cell lysate, primary screen, small-molecule microarray, wild-type, 635/667 nm (AID 1149); settings: COS7 hTOR1A-WT lysate, 635 nm fluorescence, higher = more signal
Chain of Torsin-1A (Homo sapiens) (O14656 whole entry, looked up): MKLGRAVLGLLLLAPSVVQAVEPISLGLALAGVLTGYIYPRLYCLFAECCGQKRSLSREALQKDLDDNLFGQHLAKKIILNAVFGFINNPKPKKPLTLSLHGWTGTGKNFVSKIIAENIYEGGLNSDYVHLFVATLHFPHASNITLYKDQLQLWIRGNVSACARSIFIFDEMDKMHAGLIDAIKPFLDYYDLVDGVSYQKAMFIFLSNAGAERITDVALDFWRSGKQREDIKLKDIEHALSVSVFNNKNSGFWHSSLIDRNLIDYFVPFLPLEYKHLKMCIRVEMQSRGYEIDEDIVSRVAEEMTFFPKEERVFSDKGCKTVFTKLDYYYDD

Torsin-1A (Homo sapiens) [9] = molecular target: Torsin-1A (Homo sapiens) (UniProt O14656); test: small-molecule binders of mutant TOR1A in lysate, primary screen, cell lysate, small-molecule microarray, COS7 lysate, 635/667 nm fluorescence (AID 1150); settings: COS7 hTOR1A mutant lysate, 635 nm fluorescence, higher = more signal;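 further: score pools 667 nm emission and signal to noise measuring lysate protein binding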
[10] = test system: Sonic hedgehog protein (Shh); test: small-molecule binders of Shh protein, primary screen, biochemical, small-molecule microarray, 635/667 nm fluorescence (AID 1151); settings: small-molecule microarray binding, 635 nm fluorescence; higher = more signal;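 further: Shh protein binding to compounds spotted on small-molecule microarray slides; score combines spot fluorescence intensity with signal-to-noise across triplicate slides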
[11] = E. coli DRC41 culture turbidity changes, primary screen, E. coli filamentation inducer project, strain DRC41, OD650, 48 h (AID 1152);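 further: E. coli MC1000 strain DRC41 lacking acrAB efflux pump and sulA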; settings: E. coli DRC41 (acrAB sulA), higher = more signal, called active from +8 up or from −8 down
[12] = small-molecule binders of probe aLefty1, primary screen, biochemical, small-molecule microarray, 635/667 nm fluorescence (AID 1153); settings: higher = more signal;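 further: score merges spot fluorescence with signal-to-noise ratio from the scanned slide images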
[13] = PSAC antagonists in infected red cells, primary screen, cell-based, P. falciparum Indochina, OD700, 1 h (AID 1154); settings: P. falciparum Indochina infected RBC osmotic lysis, higher = more signal, called active from +8 up or from −8 down
[14] = PSAC antagonists in infected red cells, primary screen, cell-based, P. falciparum Indochina, OD700, 2 h (AID 1155);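 further: lysis reports solute entry through the parasite surface anion channel PSAC; channel blockers reduce lysis of infected cells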; settings: P. falciparum Indochina infected erythrocytes, osmotic lysis OD700; higher = more signal, called active from +8 up or from −8 down
[15] = osmotic lysis modulators in infected erythrocytes, primary screen, PSAC antagonist project, cell-based, P. falciparum Indochina, OD700, 3 h (AID 1156); settings: higher = more signal, called active from +8 up or from −8 down
[16] = PSAC antagonists in infected red cells, primary screen, cell-based, P. falciparum Indochina, OD700, 18 h (AID 1157); settings: P. falciparum Indochina infected erythrocytes, osmotic lysis OD700, 18 h; higher = more signal, called active from +8 up or from −8 down
[17] = modulators of S6 phosphorylation in cells, primary screen, cell-based, A549, cytoblot, luminescence, serum-stimulated (AID 1158); settings: A549 phospho-S6 cytoblot, 5 h, higher = more signal;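 further: serum-stimulated A549 lung adenocarcinoma cells; signal is phosphorylated S6 detected by cytoblot immunostaining with HRP secondary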
[18] = molecular target: NADPH oxidase 2 (Homo sapiens) (UniProt P04839); test: NOX2-dependent H2O2 signal modulators, primary screen, NOX inhibitor project, cell-based, HEK293-NOX2, PMA-stimulated, Amplex Red fluorescence (AID 1159); settings: 45 min, higher = more signal, called active from +8 up or from −8 down; further: test concentration not given here
Chain of NADPH oxidase 2 (Homo sapiens) (P04839 whole entry, looked up): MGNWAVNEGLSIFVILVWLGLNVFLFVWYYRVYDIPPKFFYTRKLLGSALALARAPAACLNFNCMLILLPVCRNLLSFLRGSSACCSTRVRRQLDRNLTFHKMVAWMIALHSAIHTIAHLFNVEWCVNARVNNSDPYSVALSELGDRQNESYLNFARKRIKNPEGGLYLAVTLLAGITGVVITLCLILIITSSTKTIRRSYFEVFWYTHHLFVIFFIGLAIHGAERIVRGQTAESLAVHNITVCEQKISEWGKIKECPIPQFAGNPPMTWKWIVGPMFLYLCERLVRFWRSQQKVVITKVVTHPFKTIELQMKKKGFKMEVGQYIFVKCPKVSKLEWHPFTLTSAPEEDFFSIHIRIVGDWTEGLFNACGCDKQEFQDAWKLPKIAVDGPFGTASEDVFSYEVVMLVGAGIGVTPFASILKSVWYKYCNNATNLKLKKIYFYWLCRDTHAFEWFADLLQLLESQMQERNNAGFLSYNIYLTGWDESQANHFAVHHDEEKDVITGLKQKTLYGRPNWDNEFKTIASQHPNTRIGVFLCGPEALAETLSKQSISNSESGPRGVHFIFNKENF

[19] = molecular target: NADPH oxidase 4 (Homo sapiens) (UniProt Q9NPH5); test: NOX4-dependent H2O2 signal modulators, primary screen, NOX inhibitor project, cell-based, HEK293-NOX4, tetracycline-induced, Amplex Red fluorescence (AID 1160); settings: 45 min, higher = more signal, called active from +8 up or from −8 down
Chain of NADPH oxidase 4 (Homo sapiens) (Q9NPH5 whole entry, looked up): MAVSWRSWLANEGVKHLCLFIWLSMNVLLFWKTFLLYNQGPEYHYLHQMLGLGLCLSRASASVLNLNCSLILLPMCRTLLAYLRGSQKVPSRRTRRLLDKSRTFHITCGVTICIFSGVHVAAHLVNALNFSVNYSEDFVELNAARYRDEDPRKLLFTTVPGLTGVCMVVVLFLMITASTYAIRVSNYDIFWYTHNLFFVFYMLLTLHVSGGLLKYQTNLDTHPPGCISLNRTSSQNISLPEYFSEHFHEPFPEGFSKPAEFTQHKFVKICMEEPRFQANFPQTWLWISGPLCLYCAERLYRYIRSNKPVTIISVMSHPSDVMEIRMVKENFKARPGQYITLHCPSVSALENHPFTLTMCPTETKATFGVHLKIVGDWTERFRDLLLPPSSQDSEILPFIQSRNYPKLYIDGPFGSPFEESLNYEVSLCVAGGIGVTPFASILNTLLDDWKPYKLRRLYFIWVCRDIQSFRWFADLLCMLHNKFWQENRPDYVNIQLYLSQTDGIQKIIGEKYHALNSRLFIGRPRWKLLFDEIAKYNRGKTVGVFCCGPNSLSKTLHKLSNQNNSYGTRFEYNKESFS

[20] = molecular target: NADPH oxidase 5 (Homo sapiens) (UniProt Q96PH1); test: NOX5-dependent H2O2 signal modulators, primary screen, NOX inhibitor project, cell-based, HEK293-NOX5, Amplex Red fluorescence (AID 1161); settings: HEK293-NOX5, ionomycin, 45 min, higher = more signal
Chain of NADPH oxidase 5 (Homo sapiens) (Q96PH1 whole entry, looked up): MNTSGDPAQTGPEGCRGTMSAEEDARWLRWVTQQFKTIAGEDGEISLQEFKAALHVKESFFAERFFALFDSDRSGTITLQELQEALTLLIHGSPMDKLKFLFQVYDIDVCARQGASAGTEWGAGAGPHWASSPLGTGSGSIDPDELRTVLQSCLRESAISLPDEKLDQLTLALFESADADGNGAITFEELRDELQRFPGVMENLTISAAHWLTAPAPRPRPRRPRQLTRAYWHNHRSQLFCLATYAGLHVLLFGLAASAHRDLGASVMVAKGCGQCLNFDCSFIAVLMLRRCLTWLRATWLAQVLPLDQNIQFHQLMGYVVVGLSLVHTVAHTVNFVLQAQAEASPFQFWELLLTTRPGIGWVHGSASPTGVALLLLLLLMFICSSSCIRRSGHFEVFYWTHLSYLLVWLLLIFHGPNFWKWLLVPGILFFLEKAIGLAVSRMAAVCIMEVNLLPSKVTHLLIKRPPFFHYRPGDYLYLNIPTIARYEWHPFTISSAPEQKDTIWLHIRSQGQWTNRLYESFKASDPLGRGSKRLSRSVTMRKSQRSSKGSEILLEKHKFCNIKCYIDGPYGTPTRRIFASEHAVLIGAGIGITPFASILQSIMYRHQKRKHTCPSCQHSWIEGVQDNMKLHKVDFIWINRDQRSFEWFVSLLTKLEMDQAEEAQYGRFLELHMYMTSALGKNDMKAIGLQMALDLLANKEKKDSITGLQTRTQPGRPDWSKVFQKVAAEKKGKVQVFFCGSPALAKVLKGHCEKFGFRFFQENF

SMILES	composite z-score [1]	z-score [2]	z-score [3]	z-score [4]	z-score [5]	composite z-score [6]	composite z-score [7]	composite z-score (Torsin-1A (Homo sapiens) [8])	composite z-score (Torsin-1A (Homo sapiens) [9])	composite z-score [10]	z-score [11]	composite z-score [12]	z-score [13]	z-score [14]	z-score [15]	z-score [16]	z-score [17]	z-score [18]	z-score [19]	z-score [20]
O=C1C[C@@](C(=O)NC2CC2)(c2ccc([N+](=O)[O-])cc2)[C@@H](c2ccc(CO)cc2I)N1CC12CC3CC(CC(C3)C1)C2	0.157	-5.82 (inactive)	0.87 (inactive)	0.818 (inactive)	1.25 (inactive)	0.376	-0.134	-0.371	0.362	1.95	-1.11 (inactive)	0.0158	22.3 (active)	6.32 (inactive)	1 (inactive)	1.99 (inactive)	-0.284	1.86 (inactive)	0.129 (inactive)	1.92
CC(C)(C)OC(=O)CC[C@]1(C(=O)N2CCCCC2)N=C(c2ccc(OCCCO)cc2)O[C@H]1c1ccccc1	0.836	-3.16 (inactive)	0.418 (inactive)	1.55 (inactive)	-1.85 (inactive)	2.08	-0.0112	1.68	1.04	1.19	0.978 (inactive)	-0.294	24 (active)	6.24 (inactive)	1.03 (inactive)	-0.186 (inactive)	2.2	-1.41 (inactive)	1.02 (inactive)	0.541
COc1cc2c(cc1OC)CN(C(=O)[C@H]1[C@@H]3C(=O)O[C@@H](c4ccccc4)[C@@H](c4ccccc4)N3[C@@H](c3ccc(O)cc3)[C@]13C(=O)Nc1ccc(C#CC4(O)CCCCCC4)cc13)CC2	0.723	-0.715 (inactive)	-0.785 (inactive)	0.425 (inactive)	0.603 (inactive)	2.42	0.472	0.601	1.36	1.39	-0.287 (inactive)	1.76	0.621 (inactive)	1.23 (inactive)	0.89 (inactive)	0.737 (inactive)	0.48	1.79 (inactive)	-0.239 (inactive)	1.02
COc1ccc(C(=O)Nc2ccc(CN3C(=O)[C@]4(O[C@H](CCn5cc(CCO)nn5)[C@@H]([Si](C)(C)c5ccc(OC)cc5)[C@@H]4C)c4ccccc43)cc2)cc1	0.278	-7.86 (inactive)	-0.637 (inactive)	3.37 (inactive)	-1.8 (inactive)	0.863	0.279	0.421	0.638	1.99	0.173 (inactive)	0.0253	9.37 (active)	2.64 (inactive)	1.68 (inactive)	1.67 (inactive)	-0.196	0.844 (inactive)	0.392 (inactive)	3.29
CCCC=C(CCC)[C@@H](NS(=O)(=O)c1ccc(C(F)(F)F)cc1)c1ccc(-c2ccccc2)cc1	0.281	-2.08 (inactive)	0.524 (inactive)	-0.372 (inactive)	0.486 (inactive)	0.991	0.0445	0.059	0.664	0.618	-1.78 (inactive)	0.448	2.51 (inactive)	0.329 (inactive)	-0.516 (inactive)	0.543 (inactive)	1.47	-1.57 (inactive)	-0.618 (inactive)	2.7
C[C@]1(C(=O)NCCN2CCOCC2)c2ccccc2C(=O)N(Cc2ccccc2)[C@H]1c1ccc(CO)cc1	-0.21	-1.82 (inactive)	-2.31 (inactive)	-0.412 (inactive)	-0.0192 (inactive)	-0.833	-0.0405	0.403	0.915	-0.928	0.402 (inactive)	-0.0969	5.59 (inactive)	0.516 (inactive)	1.88 (inactive)	0.719 (inactive)	0.282	0.346 (inactive)	-1.61 (inactive)	-2.77
O=C1OCCC/C=C\[C@H]2OC34C=CCN(CCN5CCOCC5)C(=O)[C@H]3N(CCCCCO)C(=O)[C@@H]4C12 (stereo not given in full)	-0.498	0.305 (inactive)	1.67 (inactive)	0.597 (inactive)	0.515 (inactive)	-0.293	0.202	-1.01	-0.649	0.392	-0.938 (inactive)	-0.0984	1.07 (inactive)	-0.314 (inactive)	-0.566 (inactive)	-0.525 (inactive)	-0.768	0.796 (inactive)	-0.109 (inactive)	1.01
CCOC(=O)C1=C[C@@H](c2ccccc2)N(S(=O)(=O)c2ccc(C)cc2)[C@H]1c1ccc(F)cc1	0.0679	-3.77 (inactive)	0.449 (inactive)	-0.826 (inactive)	-0.552 (inactive)	0.95	0.225	0.347	0.431	0.488	-1.15 (inactive)	0.275	1.66 (inactive)	1.42 (inactive)	-0.101 (inactive)	1 (inactive)	-0.217	0.108 (inactive)	0.814 (inactive)	-0.291
Cc1ccc(N2C(=O)c3ccccc3[C@@H](C(=O)NCC(F)(F)F)[C@@H]2c2ccc(CO)cc2)nc1	0.0023	-0.977 (inactive)	0.00438 (inactive)	0.791 (inactive)	0.495 (inactive)	-1.62	0.17	-1.76	-1.78	0.0716	0.734 (inactive)	-0.0099	1.32 (inactive)	0.422 (inactive)	0.827 (inactive)	0.38 (inactive)	0.189	1.22 (inactive)	0.32 (inactive)	-0.914
